This is a sample that favours compounds with a hit; in the whole collection about 2.8% have one here.
PGE2 EP2 inh = inhibitors of human EP2 prostaglandin E2 receptor; P43116; 260,000 compounds, 0.52% hits; C6 glioma cells expressing human EP2, cAMP TR-FRET; cells stimulated with saturating PGE2; inhibition, % at 25 µM;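 active = percent inhibition above 40 after rounding to a whole number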;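 note: rat C6 glioma host cells with rolipram phosphodiesterase inhibitor present; the protocol text gives 20 µM as final concentration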
Wee1 stabilizer = blocks degradation of human Wee1 kinase | AID 1321 | reporter increase, % at 5 µM | 220,000 compounds, 1.2% hits | HeLa Luc-Wee1K328M stability, luciferase luminescence; 100% = proteasome inhibitor MG132 effect | P30291;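 active = activation above the mean of all tested compounds plus 3 SD, set per screening run, cut at about 8.8% in these data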;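 note: cells exposed to compound for 20 h before luminescence read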
Target sequence (P30291 whole entry K328M): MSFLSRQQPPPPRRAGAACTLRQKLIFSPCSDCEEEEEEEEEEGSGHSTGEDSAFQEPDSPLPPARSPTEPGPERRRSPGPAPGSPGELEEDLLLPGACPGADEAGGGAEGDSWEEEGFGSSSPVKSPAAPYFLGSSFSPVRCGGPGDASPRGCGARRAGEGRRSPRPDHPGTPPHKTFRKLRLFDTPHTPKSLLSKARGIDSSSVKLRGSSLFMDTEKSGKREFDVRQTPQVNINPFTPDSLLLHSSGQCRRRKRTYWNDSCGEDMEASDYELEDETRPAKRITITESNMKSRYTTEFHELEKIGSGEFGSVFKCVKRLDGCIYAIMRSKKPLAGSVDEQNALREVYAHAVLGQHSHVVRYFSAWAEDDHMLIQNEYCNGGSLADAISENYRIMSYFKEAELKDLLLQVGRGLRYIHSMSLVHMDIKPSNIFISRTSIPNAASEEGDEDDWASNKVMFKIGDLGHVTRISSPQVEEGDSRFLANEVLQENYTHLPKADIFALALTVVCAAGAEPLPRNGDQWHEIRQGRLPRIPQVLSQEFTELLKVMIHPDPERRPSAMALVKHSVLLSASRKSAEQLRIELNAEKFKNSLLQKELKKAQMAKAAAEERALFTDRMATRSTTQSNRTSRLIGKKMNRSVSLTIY
NCF1 inh = blocks human p47phox regulatory protein of NADPH oxidases; P14598; p47phox/p22phox peptide binding, fluorescence polarization, 2 h; inhibition, % at 24.7 µM; 220,000 compounds, 0.53% hits;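 active = inhibition above about 30%, limit read from the data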
Furin inh = blocks human furin protease activity. P09958. purified furin, fluorogenic substrate cleavage. inhibition, % at 20 µM or 30 µM. 220,000 compounds, 0.061% hits; in the data active = inhibition above about 25%
EP2 modulator = modulators of human EP2 prostaglandin E2 receptor; 260,000 compounds, 0.83% hits; AID 940; induction, % at 25 µM; EP2-expressing cells, cAMP HTRF FRET, PGE2 co-stimulation; P43116;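 active = compounds whose cAMP rise, as percent of the full-agonist control response, exceeds 60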;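 note: rat C6 glioma line stably carrying human EP2 under a CMV promoter; the protocol text gives 20 µM as final concentration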
HSV augment = HSV replication enhancement. HSV replication augmentation in cells, fold increase. maximum fold increase. 220,000 compounds, 0.005% hits; in the data active = maximum fold increase above about 1.5; tested in PC3 cells
Numbers stand for hits; ! = not confirmed by another sample.

What do the screens show for `COc1cccc(CNC(=O)CN2C(=O)N3CCN=C3c3ccccc32)c1`?
PGE2 EP2 inh: inactive; EP2 modulator: inactive

What do the screens show for `COc1cc2cc(C(c3nnnn3CC3CCCO3)N3CCc4ccccc43)c(=O)[nH]c2cc1OC` (centres undefined)?
PGE2 EP2 inh: inactive; EP2 modulator: inactive

Results for C=Cn1cc(CN(Cc2ccc(OC)c(OC)c2)CC2CCCO2)c(C)n1 (centres undefined) ?
PGE2 EP2 inh: inactive; EP2 modulator: inactive

How did CCOC(=O)c1cc(-c2ccccn2)c(N2CCOCC2)s1 do in these assays?
PGE2 EP2 inh: inactive; EP2 modulator: inactive

What do the screens show for `CCOC(=O)C1=C(N)OC2=C(C(=O)CC(C)(C)C2)C1c1ccc(C)cc1` (centres undefined)?
PGE2 EP2 inh: inactive; EP2 modulator: 79

What do the screens show for `Cc1ccc(C(C)C(=O)N2CCC(n3nc(C4CC4)ccc3=O)CC2)cc1` (centres undefined)?
PGE2 EP2 inh: inactive; EP2 modulator: inactive

How did COc1ccc(-c2cn3cc(C)ccc3n2)cc1F do in these assays?
PGE2 EP2 inh: inactive; Wee1 stabilizer: inactive; NCF1 inh: inactive; Furin inh: inactive; EP2 modulator: inactive; HSV augment: inactive

Results for O=C(O)CNC(=O)[C@H]1NC(C(F)(F)F)(C(F)(F)F)OC1(C(F)(F)F)C(F)(F)F ?
PGE2 EP2 inh: 42.1; EP2 modulator: inactive

What do the screens show for `CNc1nc(SCc2ccccc2Cl)nc2c1CCCC2`?
PGE2 EP2 inh: inactive; Wee1 stabilizer: inactive; NCF1 inh: inactive; Furin inh: inactive; EP2 modulator: inactive; HSV augment: inactive

Results for COc1cccc2c1C(=O)c1c(O)c3c(c(O)c1C2=O)C[C@@](O)(C(=O)CO)C[C@@H]3O[C@H]1C[C@H](N)[C@@H](O)[C@H](C)O1 ?
PGE2 EP2 inh: inactive

What do the screens show for `COc1ccc2c(c1)NC1(CCCN(C(=O)c3ccn[nH]3)C1)c1cccn1-2` (centres undefined)?
PGE2 EP2 inh: inactive; EP2 modulator: inactive

What do the screens show for `O=C(/C=C/c1ccccc1[N+](=O)[O-])N1CCCCC1`?
PGE2 EP2 inh: inactive; Wee1 stabilizer: 9.1; NCF1 inh: inactive; Furin inh: inactive; EP2 modulator: inactive; HSV augment: inactive

Results for Oc1ccc2c(c1)C(O)CC1(CCN(CC(O)c3ccc(Cl)c(Cl)c3)CC1)O2 (centres undefined) ?
PGE2 EP2 inh: inactive; EP2 modulator: inactive

Results for O=C(CCC1CCCN(C(=O)CCCc2ccccc2)C1)N1CCN(c2ccccn2)CC1 (centres undefined) ?
PGE2 EP2 inh: inactive; Wee1 stabilizer: inactive; NCF1 inh: 94.8; Furin inh: inactive; EP2 modulator: inactive; HSV augment: inactive

What do the screens show for `CCOC(=O)CSc1nnc(-c2ccccc2C)o1`?
PGE2 EP2 inh: inactive; EP2 modulator: inactive

How did O=C(COc1ccccc1)N/N=C/c1ccc(O[C@@H]2O[C@H](CO)[C@@H](O)[C@H](O)[C@H]2O)cc1 do in these assays?
PGE2 EP2 inh: inactive; Wee1 stabilizer: 10.3; NCF1 inh: inactive; Furin inh: inactive; EP2 modulator: inactive; HSV augment: inactive

Results for Cc1cc2nc3ccc(=[N+](C)C)cc-3sc2cc1N ?
PGE2 EP2 inh: active; Wee1 stabilizer: inactive; NCF1 inh: active; Furin inh: inactive; EP2 modulator: inactive; HSV augment: inactive

What do the screens show for `CN(C)c1ccc(C(=S)NC2CCCCC2)cc1`?
PGE2 EP2 inh: inactive; Wee1 stabilizer: 10.2; NCF1 inh: inactive; Furin inh: inactive; EP2 modulator: inactive; HSV augment: inactive

What do the screens show for `CCOC(=O)c1[nH]c2ccc(F)cc2c1NC(=O)CC`?
PGE2 EP2 inh: inactive; EP2 modulator: inactive

What do the screens show for `Cc1cccc(/C=N/NC(=O)NC2CCCCC2)c1`?
PGE2 EP2 inh: inactive; Wee1 stabilizer: inactive; NCF1 inh: inactive; Furin inh: inactive; EP2 modulator: 63; HSV augment: inactive

What do the screens show for `O=C(O)C1=C/C(=C(/c2ccccc2)c2cc(C(=O)O)c(O)c3ccccc23)c2ccccc2C1=O`?
PGE2 EP2 inh: 40!; EP2 modulator: inactive

How did CC(C(=O)Nc1ccccc1Oc1ccccc1)c1ccccc1 (centres undefined) do in these assays?
PGE2 EP2 inh: inactive; Wee1 stabilizer: inactive; NCF1 inh: inactive; Furin inh: inactive; EP2 modulator: 64; HSV augment: inactive

What do the screens show for `CCC(C)NC(=O)CSc1nc2cc3c(cc2c(=O)n1Cc1ccco1)OCO3` (centres undefined)?
PGE2 EP2 inh: inactive; Wee1 stabilizer: inactive; NCF1 inh: 30; Furin inh: inactive; EP2 modulator: inactive; HSV augment: inactive

How did C=CCNc1nc(N)c(C(=O)Nc2cc(C)on2)s1 do in these assays?
PGE2 EP2 inh: 46; Wee1 stabilizer: inactive; NCF1 inh: inactive; Furin inh: inactive; EP2 modulator: inactive

How did O=C(/C=C/c1ccc2c(c1)OCO2)c1ccc[nH]1 do in these assays?
PGE2 EP2 inh: inactive; Wee1 stabilizer: inactive; NCF1 inh: 81; Furin inh: inactive; EP2 modulator: inactive; HSV augment: inactive

Results for O=C(N=c1ccn(-c2nc3ccccc3nc2NS(=O)(=O)c2ccccc2)cc1)c1cccs1 ?
PGE2 EP2 inh: 49.0; Wee1 stabilizer: inactive; NCF1 inh: inactive; Furin inh: inactive; EP2 modulator: inactive; HSV augment: inactive

What do the screens show for `COc1ccc(NS(=O)(=O)c2ccc(N3CCOCC3)c(NC(=O)c3ccccc3Cl)c2)cc1`?
PGE2 EP2 inh: inactive; Wee1 stabilizer: inactive; NCF1 inh: inactive; Furin inh: inactive; EP2 modulator: inactive; HSV augment: inactive

What do the screens show for `C[C@@]12C[C@H](O)[C@@H]3[C@H](CCC4=CC(=O)CC[C@]43C)[C@H]1CC[C@H]2c1csc(-c2ccccc2)n1`?
PGE2 EP2 inh: 39.7; EP2 modulator: inactive

How did Cc1cc(C)n2c(=S)[nH]nc2n1 do in these assays?
PGE2 EP2 inh: inactive; Wee1 stabilizer: inactive; NCF1 inh: 39.8; Furin inh: inactive; EP2 modulator: inactive; HSV augment: inactive

How did COc1ccccc1CN(Cc1nc2ccccc2c(=O)[nH]1)C(=O)Nc1ccc(C)cc1 do in these assays?
PGE2 EP2 inh: inactive; Wee1 stabilizer: inactive; NCF1 inh: inactive; Furin inh: inactive; EP2 modulator: inactive; HSV augment: inactive

What do the screens show for `CCN1CCN(c2nc(Nc3ccccc3)nc(N)c2[N+](=O)[O-])CC1`?
PGE2 EP2 inh: inactive; Wee1 stabilizer: inactive; NCF1 inh: inactive; Furin inh: inactive; EP2 modulator: inactive; HSV augment: inactive

How did Fc1ccc(NCc2n[nH]c(=S)n2CC2CCCO2)cc1 (centres undefined) do in these assays?
PGE2 EP2 inh: inactive; EP2 modulator: inactive

Results for O=C(CSc1nnc(-c2ccccc2Br)o1)Nc1nccs1 ?
PGE2 EP2 inh: inactive; EP2 modulator: inactive

How did COc1ccc(-n2c(C)nnc2SCC(=O)Nc2ccc(C)cc2C)cc1 do in these assays?
PGE2 EP2 inh: inactive; EP2 modulator: inactive

What do the screens show for `Nc1cc(S(N)(=O)=O)ccc1SSc1ccc(S(N)(=O)=O)cc1N`?
PGE2 EP2 inh: 60; EP2 modulator: inactive

High-throughput results (PubChem)
